Records with an inconclusive call do not appear. Calls of active or inactive are those of the source. Unless noted, calls come from the whole dose curve.
Test system: not listed separately
Assay: qHTS for Inhibitors of Plasmodium falciparum (CP250) proliferation (AID 504320; active = well fitted inhibition curve with a large enough effect)
Conditions: P. falciparum CP250 in erythrocytes, SYBR Green DNA, 72 h; series mostly up to 6.7 µM
How it was run: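 Erythrocytes infected with P. falciparum line (0.3% parasitemia, 2.5% hematocrit final) incubated with compounds 72 h at 37 °C, 5% CO2; SYBR Green lysis buffer added, fluorescence read next day. Normalized to 0.29 uM artemisinin and DMSO.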

Potency, inactive:
CC1=CC[C@@H](COc2ccccc2)O[C@@]2(C1)C(=O)N(CC1CC1)c1ccccc12, C=C(C)C[C@@]1(c2ccccc2)Oc2ccccc2C2=NCCN=C21, CC12C=C(C=Cc3ccccc3)C(C)(C1)C(c1ccccc1)CC2=O (configuration not stated), CC1(OC(=O)c2ccc(Cl)nc2)C(=O)C=C2C=C(c3ccsc3)OC=C2C1=O (configuration not stated), CCc1cc2c(nc1CC)CCN(CCC(C)=NOCC[C@@H]1C=C[C@H](OC(C)=O)[C@@H](COC(C)=O)O1)C2, CC(C)=CCCC(C)=CCON=C1C[C@@H](O)[C@@H](O)[C@@H]2[C@H]3C(=O)N(Cc4ccccc4)C(=O)[C@@H]3CC[C@@H]12, Oc1ccc2c(c1-c1c(O)c(Br)cc3c1CCCC3)CCCC2, COc1ccc(O[C@H]2C=C[C@@H](c3ccccc3)O[C@H]2COC(=O)CCC(C)=NO[C@H](C)c2cn([C@@H]3COC[C@@H]3O)nn2)cc1, C#CCCOC(=O)N1C2=NC3=C(C(=O)N(Cc4ccc5c(c4)OCO5)C3=O)C3N(C)c4ccccc4[C@]23C[C@H]1CO (some centres not stated), CC(C)=CCCC(C)=CC=CC1=CC2(C)CC1(C)C(C=C(C)CCC=C(C)C)CC2=O (configuration not stated), C=CCC(Nc1ccc(OC)cc1)(C(=O)OCC)c1ccccc1 (configuration not stated), COC(=O)C1=C(C)N(CC2CC2)C(=O)NC1CCc1ccccc1 (configuration not stated), C[C@H]1Cc2c(COc3ccccc3)nc3c(c2CO1)CN(C(=O)NCc1ccco1)CC3, CCc1cc2c(nc1CC)CCN(CCC(C)=NO[C@@H]1O[C@H](COC(C)=O)[C@@H](OC(C)=O)[C@H](OC(C)=O)[C@@H]1OC(C)=O)C2, COC1=C[C@@H](C(=O)N[C@H]2CCCC[C@H]2NC(C)=O)[C@]2(C)Cc3ccccc3[C@H]2CC1=O, C[C@H](NC(=O)N1CCc2nc(-c3ccccc3)c3c(c2C1)CO[C@@H](C)C3)c1ccccc1, COc1cc(CCN2C(=O)NC(c3cccc(C(F)(F)F)c3)C(C(C)=O)=C2C)cc(OC)c1OC (configuration not stated), COC(=O)C1=C(C(=O)OC)[C@@H]2N(C)c3ccccc3[C@@]23CCC(=O)N(Cc2ccc4c(c2)OCO4)C3=N1, CC(CCN1CCc2nc(-c3ccccc3)c(-c3ccccc3)cc2C1)=NOC[C@@H](O)COCc1ccco1, COC(=O)C1=C(C(=O)OC)[C@@H]2N(C)c3ccc(OC)cc3[C@@]23C[C@@H](C(=O)OC)N(C(=O)N2CCNC2=O)C3=N1, COc1ccc2c3c(c(=O)oc2c1)[C@H]1O[C@](c2ccsc2)(Cc2cc(C#N)ccc21)O3, C[C@@H]1C=CCC(=O)N2[C@H](CC(=O)N[C@@H]1c1ccccc1)C[C@@H](C)[C@@H]2c1ccccc1

Target: Atrial natriuretic peptide receptor 1 (Homo sapiens) (UniProt P16066)
Assay: Natriuretic polypeptide receptor (hNpr1) antagonism - Pilot CMLD screen (AID 1347052);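 note: HEK293 cells with hNpr1 stimulated by hNppA peptide at 0.1 nM; cGMP level read as GloSensor luciferase luminescence after agonist stimulation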
Conditions: HEK293 hNpr1 GloSensor cGMP luminescence, ANP-stimulated; series mostly up to 9.22 µM

Chain of Atrial natriuretic peptide receptor 1 (Homo sapiens) (P16066 whole entry, looked up): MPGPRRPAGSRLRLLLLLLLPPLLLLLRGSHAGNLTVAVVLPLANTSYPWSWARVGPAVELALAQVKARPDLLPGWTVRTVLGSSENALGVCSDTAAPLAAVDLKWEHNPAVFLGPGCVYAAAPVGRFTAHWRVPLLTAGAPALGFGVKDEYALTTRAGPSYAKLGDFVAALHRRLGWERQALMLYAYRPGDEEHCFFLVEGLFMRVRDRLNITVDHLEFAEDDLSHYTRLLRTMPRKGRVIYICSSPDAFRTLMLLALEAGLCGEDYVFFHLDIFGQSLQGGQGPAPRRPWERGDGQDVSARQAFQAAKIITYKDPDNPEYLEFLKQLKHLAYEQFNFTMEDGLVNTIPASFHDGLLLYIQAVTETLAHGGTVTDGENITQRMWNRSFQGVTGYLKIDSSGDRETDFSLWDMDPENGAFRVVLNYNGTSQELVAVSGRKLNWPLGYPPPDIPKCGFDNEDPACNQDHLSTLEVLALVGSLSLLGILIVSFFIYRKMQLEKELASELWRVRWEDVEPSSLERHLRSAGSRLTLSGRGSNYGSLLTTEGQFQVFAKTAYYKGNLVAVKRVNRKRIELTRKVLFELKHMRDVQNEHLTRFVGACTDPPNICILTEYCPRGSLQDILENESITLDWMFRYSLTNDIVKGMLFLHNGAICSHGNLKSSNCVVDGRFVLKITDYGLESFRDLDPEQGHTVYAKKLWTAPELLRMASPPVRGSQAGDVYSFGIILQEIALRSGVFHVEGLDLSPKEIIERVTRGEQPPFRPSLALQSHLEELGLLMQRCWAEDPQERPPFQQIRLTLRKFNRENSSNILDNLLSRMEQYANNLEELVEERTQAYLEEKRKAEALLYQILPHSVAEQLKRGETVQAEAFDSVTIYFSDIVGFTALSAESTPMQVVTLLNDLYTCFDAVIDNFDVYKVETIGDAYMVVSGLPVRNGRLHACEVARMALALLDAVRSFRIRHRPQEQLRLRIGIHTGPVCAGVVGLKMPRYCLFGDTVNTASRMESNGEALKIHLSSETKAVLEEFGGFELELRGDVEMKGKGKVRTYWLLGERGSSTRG

Potency, inactive:
CC1=CC[C@@H](COc2ccccc2)O[C@@]2(C1)C(=O)N(CC1CC1)c1ccccc12, C=C(C)C[C@@]1(c2ccccc2)Oc2ccccc2C2=NCCN=C21, CC12C=C(C=Cc3ccccc3)C(C)(C1)C(c1ccccc1)CC2=O (configuration not stated), CC1(OC(=O)c2ccc(Cl)nc2)C(=O)C=C2C=C(c3ccsc3)OC=C2C1=O (configuration not stated), CCc1cc2c(nc1CC)CCN(CCC(C)=NOCC[C@@H]1C=C[C@H](OC(C)=O)[C@@H](COC(C)=O)O1)C2, CC(C)=CCCC(C)=CCON=C1C[C@@H](O)[C@@H](O)[C@@H]2[C@H]3C(=O)N(Cc4ccccc4)C(=O)[C@@H]3CC[C@@H]12, Oc1ccc2c(c1-c1c(O)c(Br)cc3c1CCCC3)CCCC2, COc1ccc(O[C@H]2C=C[C@@H](c3ccccc3)O[C@H]2COC(=O)CCC(C)=NO[C@H](C)c2cn([C@@H]3COC[C@@H]3O)nn2)cc1, COc1ccc(O[C@H]2C=C[C@@H](c3ccccc3)O[C@H]2COC(=O)CCC(C)=NO[C@H](C)CN2CCCc3nc(C)c(C)cc32)cc1, CC#CCN1c2ccccc2[C@]23CCC(=O)N(Cc4ccco4)C2=NC(C(=O)OC)=C(C(=O)OC)[C@H]13, O=C(N[C@H](c1cccc(Br)c1)[C@@H]1CCCC=C1c1ccccc1)C(F)(F)F, CCCC[C@]12Cc3cc(OC)c(OC)cc3[C@H](O1)c1c(cc(-c3ccccc3)oc1=O)O2, C=C[C@H]1CCC=C2C(=O)CCC[C@H]21, C#CCCOC(=O)N1C2=NC3=C(C(=O)N(Cc4ccc5c(c4)OCO5)C3=O)C3N(C)c4ccccc4[C@]23C[C@H]1CO (some centres not stated), O=C1C2=C(C(=O)c3ccccc31)[C@H]1O[C@](c3ccsc3)(Cc3ccccc31)O2, CC(C)=CCCC(C)=CC=CC1=CC2(C)CC1(C)C(C=C(C)CCC=C(C)C)CC2=O (configuration not stated), C=CCC(Nc1ccc(OC)cc1)(C(=O)OCC)c1ccccc1 (configuration not stated), CCOC(=O)OC[C@H]1O[C@H](c2ccc(C(C)=O)cc2)C=C[C@H]1Oc1ccc(-c2ccccc2)cc1, COC(=O)C1=C(C(=O)OC)[C@@H]2N(Cc3ccccc3)c3ccccc3[C@@]23C[C@@H](CO)N(C(=O)CC(C)C)C3=N1, COC(=O)C1=C(C)N(CC2CC2)C(=O)NC1CCc1ccccc1 (configuration not stated), COC(=O)C1=C(C)N(Cc2ccccc2)C(=NCCCCO)NC1c1cccc(F)c1 (configuration not stated), CCCCCCCc1cc2ccc(F)cc2c2c(C(=O)OC)c(C(=O)OC)c(C(=O)OC)n12, C[C@H]1Cc2c(COc3ccccc3)nc3c(c2CO1)CN(C(=O)NCc1ccco1)CC3, C=CCN=C1NC(c2cccc(C(F)(F)F)c2)C(C(=O)OC)=C(C)N1Cc1ccccc1 (configuration not stated), CCc1cc2c(nc1CC)CCN(CCC(C)=NO[C@@H]1O[C@H](COC(C)=O)[C@@H](OC(C)=O)[C@H](OC(C)=O)[C@@H]1OC(C)=O)C2, C=C(C[C@@]1(C(=O)OC)C=C[C@@H](C)[C@H](c2ccccc2Br)N1C(=O)C(F)(F)F)c1ccccc1, COC1=C[C@@H](C(=O)N[C@H]2CCCC[C@H]2NC(C)=O)[C@]2(C)Cc3ccccc3[C@H]2CC1=O, C[C@H](NC(=O)N1CCc2nc(-c3ccccc3)c3c(c2C1)CO[C@@H](C)C3)c1ccccc1, COc1cc(CCN2C(=O)NC(c3cccc(C(F)(F)F)c3)C(C(C)=O)=C2C)cc(OC)c1OC (configuration not stated), COC(=O)C1=C(C(=O)OC)[C@@H]2N(C)c3ccccc3[C@@]23CCC(=O)N(Cc2ccc4c(c2)OCO4)C3=N1, CC(CCN1CCc2nc(-c3ccccc3)c(-c3ccccc3)cc2C1)=NOC[C@@H](O)COCc1ccco1, COc1ccc(O[C@H]2C=C[C@@H](c3ccccc3)O[C@H]2COC(=O)CCC(C)=NOC[C@@H](C)[C@H](OCc2ccccc2)C(C)C)cc1, COC(=O)C1=C(C(=O)OC)[C@@H]2N(C)c3ccc(OC)cc3[C@@]23C[C@@H](C(=O)OC)N(C(=O)N2CCNC2=O)C3=N1, CCCC[C@]12Cc3cc(OC)c(OC)cc3[C@H](O1)C1=C(CC3(CCCCC3)OC1=O)O2, COc1ccc2c3c(c(=O)oc2c1)[C@H]1O[C@](c2ccsc2)(Cc2cc(C#N)ccc21)O3, CCCC[C@]12Cc3cc(C#N)ccc3[C@H](O1)c1c(cc(C)n(Cc3ccccc3)c1=O)O2, C[C@@H]1C=CCC(=O)N2[C@H](CC(=O)N[C@@H]1c1ccccc1)C[C@@H](C)[C@@H]2c1ccccc1, CCc1cc2c(nc1CC)CCN(CCC(C)=NOC[C@H]1O[C@H](c3ccccc3)C=C[C@H]1Oc1ccc(OC)cc1)C2, COC(=O)[C@@H]1CC[C@H](C)[C@@H](c2ccc(C)cc2)N1C(=O)c1ccc(C=NOC[C@H]2O[C@H](c3ccccc3)C=C[C@H]2Oc2ccc(OC)cc2)cc1, CC(CCN1CCCc2nc(C)c(C)cc21)=NO[C@H](C)c1cn([C@H](CO)Cc2ccccc2)nn1
